Consider 18 compounds from PubChem BioAssay.

Values without a mark were called inactive. Active and inactive are the calls of the source. No stated cut-off is given here; in the data, active means fold change permeability below about 0.7 or above about 1.3; inactive means in between.

A short description of this experiment: modulators of brain endothelial barrier permeability, primary screen, cell-based, FITC-avidin fluorescence, HTS (AID 1963498). Further: test concentration not given here. The settings on record: actives lie on both sides.
With `CCCCCCNC(=O)n1cc(F)c(=O)[nH]c1=O`, the fold change permeability was 0.9.

For `N#Cc1c(N2C[C@@H]3NCCO[C@H]3C2)c(F)cc2c(=O)c(C(=O)O)cn(C3CC3)c12`, the fold change permeability was 0.9.

With `NC(=O)C(=O)O`, the fold change permeability was 0.8.

With `N=c1ccn2c(n1)O[C@H]1[C@H](O)[C@@H](CO)O[C@H]12`, the fold change permeability is 1.1.

On to `CCOC(=O)C(C)(C)Oc1ccc(Cl)cc1`, for which the fold change permeability was 0.9.

On to `NC/C=C/C(=O)O`, for which the fold change permeability is 0.8.

With `CC(C)Cn1c(=O)n(C)c(=O)c2[nH]cnc21`, the fold change permeability was 0.7 (active).

Turning to `Nc1nc2c(ncn2[C@@H]2O[C@H](CO)[C@@H](O)[C@@H]2O)c(=O)[nH]1`, the fold change permeability is 2.1 (active).

With `COc1cccc(OC)c1OCCNCC1CSc2ccccc2O1` (stereo not drawn), the fold change permeability was 1.1.

As to `Cn1ccc2cc(NC(=O)Nc3cccnc3)ccc21`, the fold change permeability was 1.2.

As to `Cc1cc(N2C[C@@H](C)N[C@@H](C)C2)ncc1-c1ccc(-c2nc3c(ccn3C)c(=O)[nH]2)cc1`, the fold change permeability was 1.3 (active).

As for `O=C1c2cccc3c2[C@H](CCC3)CN1[C@@H]1CN2CCC1CC2`, the fold change permeability was 1.3 (active).

On to `CCCCCN(CCCOC)C(=O)C(CCC(=O)O)NC(=O)c1ccc(Cl)c(Cl)c1` (stereo not drawn), for which the fold change permeability was 1.

`C[C@@H](N)C1CCC(C(=O)Nc2ccncc2)CC1` (stereo partly drawn): the fold change permeability was 1.2.

Consider `CCCn1c(=O)c2[nH]c(C3CCCC3)nc2n(CCC)c1=O`, for which the fold change permeability is 1.5 (active).

In the case of `CSc1ccc2c(c1)C(N1CCN(C)CC1)Cc1ccccc1S2` (stereo not drawn), the fold change permeability was 0.9.

With `O=C(O)Cc1c[nH]c2ccc(O)cc12`, the fold change permeability was 1.1.

For `O=c1oc(Cl)c(Cl)c2ccccc12`, the fold change permeability is 1.4 (active).
